Each compound was assayed on FLT3. Conditions: concentration: 1 μM, replicates: in singlicate; n = 1.
With `CCS(=O)(=O)c1ccc(OC)c(Nc2nccc(-c3c(-c4cccc(NC(=O)c5c(F)cccc5F)c4)nn4ncccc34)n2)c1` [GSK326180] the “%Inh” value was 0%. In the case of `COc1cc(Nc2nccc(-c3c(-c4cccc(NC(=O)c5c(F)cccc5F)c4)nn4ncccc34)n2)cc(OC)c1OC` [GSK327238], the “%Inh” value is reported as 96.1%. For `COc1ccc(-c2coc3ccc(-c4nnc(SCc5ccc(OC)c(C(F)(F)F)c5)o4)cc23)cc1`, the “%Inh” value was 10%. In the case of `Oc1cc(Nc2ccnc3cc(I)ccc23)ccc1F` [GW552771], the “%Inh” value is reported as 0%. `O=c1[nH]cc(-c2ccc(N3CCOCC3)cc2)c2sc(-c3cn[nH]c3)cc12` [GSK2276055] was tested, and the “%Inh” value was 0%. With `FC(F)(F)c1ccc(/C=C/c2cncnc2Nc2ccc3[nH]c(Cc4ccccc4)nc3c2)cc1` [GW709199] the “%Inh” value was 19%. For `Nc1ncnc2c1nc(-c1ccccc1)n2-c1ccccc1` [SKF-97293], the “%Inh” value was 20%. With `Cn1cc(-c2ccc3c(c2)CCN3C(=O)Cc2cccc(Cl)c2)c2c(N)ncnc21` [GSK2606590] the “%Inh” value was 91.8%. In the case of `Cc1ccc(C(=O)Nc2ccc(Nc3ccnc4cc(-c5nccs5)ccc34)cc2O)cc1.Cl` [GW494702], the “%Inh” value is reported as 14%. With `COc1cc(Nc2ncc3c(C)nc(-c4cc5ccccc5[nH]4)n3n2)cc(OC)c1OC` [GW869516] the “%Inh” value was 96.3%. With `COc1ccc(CNC(=O)NC2CCN(c3ccnc(Nc4ccc(F)cc4)n3)CC2)cc1` [GSK1379788] the “%Inh” value was 0%. With `CCn1c(-c2nonc2N)nc2c(C#CC(C)(C)O)nc(OC[C@H](N)c3ccccc3)cc21` [GSK943949] the “%Inh” value was 3%. `Cl.c1ccc(-c2ccc3c(Nc4ccc5[nH]ncc5c4)ccnc3c2)nc1` [GW440137] was tested, and the “%Inh” value was 0%. In the case of `COc1cccc(-c2ccc3c(NC(=O)C4CC4)n[nH]c3n2)c1` [SB-710903], the “%Inh” value is reported as 0%. With `COc1cccc(C(=O)Nc2cccc(Oc3ccc4nc(NC(=O)C5CC5)cn4n3)c2)c1` the “%Inh” value was 89%. In the case of `CNC(=O)c1ccccc1Nc1nc(Nc2ccc(N3CCOCC3)cc2)ncc1Cl.Cl` [GSK1576028], the “%Inh” value is reported as 99.3%. `O=C(Nc1cccc(Oc2ccc3nc(NC(=O)C4CC4)cn3n2)c1)c1ccccc1C(F)(F)F` was tested, and the “%Inh” value was 20%. In the case of `Cc1ccc(S(=O)(=O)Nc2ccc(Nc3nccc(Nc4cccc5[nH]ncc45)n3)cc2)cc1` [GSK581271], the “%Inh” value is reported as 28%. With `Cc1cccc(NC(=O)Nc2ccc(Oc3ncnc4ccn(C)c34)cc2)c1` the “%Inh” value was 100%. For `CC(=O)Nc1nc2cnc(Nc3cc(NC(=O)c4cccc(C5(C#N)CC5)c4Cl)ccc3C)nc2s1`, the “%Inh” value was 0%. For `COc1cccc(C2=C(Nc3ccc(Cl)c(C(=O)O)c3)C(=O)NC2=O)c1` [SB-390769], the “%Inh” value was 0%. `CN(C)S(=O)(=O)c1cc(-c2ccc3nccc(-c4cccc(S(N)(=O)=O)c4)c3c2)cnc1N` [GSK1669921] was tested, and the “%Inh” value was 1%. With `O=C(Nc1ccccc1F)NC1CCN(c2ccnc(Nc3ccc(F)cc3)n2)CC1` [GSK1379800] the “%Inh” value was 0%. For `O=C(Nc1n[nH]c2cc(-c3ccoc3)ccc12)C1CC1` [SB-738481], the “%Inh” value was 91.8%. With `CSc1cccc2c(-c3ccncn3)c(-c3ccc(F)cc3)nn12` [GW514786] the “%Inh” value was 5%. For `CN(c1ccc(NC(=O)Nc2cc(C(F)(F)F)ccc2F)cc1)c1ccnc(Nc2ccc(S(N)(=O)=O)cc2)n1` [GW809893], the “%Inh” value was 98.6%. In the case of `O=C(Nc1cccc(-c2nn3ncccc3c2-c2ccnc(Nc3ccccc3)n2)c1)c1c(F)cccc1F` [GSK198271], the “%Inh” value is reported as 72%. In the case of `c1ccc(-c2n[nH]cc2Nc2ccnc3ccccc23)nc1` [GW694077], the “%Inh” value is reported as 12%. With `Cl.Cl.NCC(C(=O)Nc1cc(Br)c(-c2ccnc3[nH]ccc23)s1)c1ccccc1` (stereo not shown) [GSK1269851] the “%Inh” value was 86%. With `O=C(Nc1cccc(-c2nn3ccccc3c2-c2ccnc(Nc3cccc(C(F)(F)F)c3)n2)c1)c1c(F)cccc1F` [GSK292658] the “%Inh” value was 62%. `Cc1ccc(C)c(NC(=O)NC2CCN(c3ccnc(Nc4ccc(F)cc4)n3)C2)c1` (stereo not shown) [GSK1379720] was tested, and the “%Inh” value was 0%. With `COCCOCCOc1cc2ncc3c4ccc(C#N)cc4[nH]c3c2cc1OC` the “%Inh” value was 99.5%. For `CN1CCN(Cc2cccc(-c3ccc4c(Nc5ccc(Oc6ccccc6)cc5)ccnc4c3)c2)CC1` [GW578342], the “%Inh” value was 93.2%. In the case of `Cl.Cl.NCC(NCc1ccc(-c2ccnc3[nH]ccc23)s1)c1ccccc1` (stereo not shown) [GSK1321565], the “%Inh” value is reported as 75%. `Cn1cc(-c2ccc3c(c2)CCN3C(=O)Cc2cccc(F)c2)c2c(N)ncnc21` [GSK2603358] was tested, and the “%Inh” value was 66%. With `Clc1ccc(-c2nn3ncccc3c2-c2ccnc(Nc3ccc4c(c3)OCCO4)n2)cc1` [GW829116] the “%Inh” value was 59%. In the case of `Nc1ncc(-c2cccnc2)c2scc(-c3ccc4c(c3)CCN4C(=O)Cc3ccccc3)c12` [GSK683281], the “%Inh” value is reported as 83%.

— publication PMC5540273 (PLoS ONE, 2017)
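Note: KINOMEscan kinase panel screen.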
